We go through eleven substances from ChEMBL document CHEMBL1201862, “PubChem BioAssay data set” (2004).

In all, about 57,000 […] went through this assay and about 4,300 (7.5%) were called active. Cut-off read from the data, not from the text of the source: active = GI50 up to about 1.1 µM and inactive = higher. Not all results are given here. Results with a measured potency or affinity are listed apart.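 Dose response: 5 concentrations. Exposure: 48 h. Format: 96-well plates. Endpoint: linear interpolation; highest concentration if not reached. GI50 = concentration required for 50% inhibition of growth.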

This assay concerns HT-29. The assay is described as follows: NCI tumour cell line growth inhibition, 48 h.
On to “cis-Bis[[(trimethylsilyl)methyl]amino]tetrachloroplatinum(IV), CHEMBL2146191”, for which the GI50 was found to be 4.11 µM. In the case of “[Bis(aminomethyl)pentamethylenesilane]tetrachloropaltinum(IV), CHEMBL2146204” it was 1.57 µM; in that of “[Bis(aminomethyl)tetramethylenesilane]tetrachloropaltinum(IV), CHEMBL2146189”, 4.9 µM; in that of “[Bis(aminomethyl)pentamethylenesilane]dichloropaltinum(II), CHEMBL2146202”, 3.19 µM.

For CISPLATIN, CHEMBL11359, the GI50 was 7.93 µM. “[Bis(aminomethyl)dimethylsilane]dichloroplatinum (II), CHEMBL2146201” came in with a GI50 of 18.1 µM.

Turning to “[Bis(aminomethyl)dimethylsilane]tetrachloroplatinum(IV), CHEMBL2146190”, the GI50 amounted to 5.28 µM. In the case of “[Bis(aminomethyl)ethylmethylsilane]tetrachloroplatinum(IV), CHEMBL2146192” it was 1.57 µM; in that of “mu-(1,7-nanodiamine-N,N')bis-(cis-aminedichloroplatimum (II)), CHEMBL2146215”, 42.7 µM; in that of “[Bis(aminomethyl)tetramethylenesilane]dichloropaltinum(II), CHEMBL2146205”, 16.2 µM. In the case of “[Bis(aminomethyl)diethylsilane]tetrachloroplatinum(IV), CHEMBL2146203” it was 2.06 µM.
